Experimental findings from PubChem BioAssay AID588763 (NMMLSC, 2011) are described below.

Entries with a potency or affinity are not part of this list. Unmarked numbers belong to inactive results. Active and inactive are the calls of the source. How the calls were made is not given here.

In this assay the target is Beta-2 adrenergic receptor (Homo sapiens) (UniProt P07550). The experiment in a line: beta2AR agonists driving receptor internalization, dose response, cell-based, FAP fluorogen, flow cytometry, cherry pick 1 (AID 588763). The note with it: AM2.2-beta2AR cells, 90 min; series mostly up to 33 µM; activation (receptor internalization): at the top concentration.
Beta-2 adrenergic receptor (Homo sapiens), sequence (P07550 whole entry, looked up): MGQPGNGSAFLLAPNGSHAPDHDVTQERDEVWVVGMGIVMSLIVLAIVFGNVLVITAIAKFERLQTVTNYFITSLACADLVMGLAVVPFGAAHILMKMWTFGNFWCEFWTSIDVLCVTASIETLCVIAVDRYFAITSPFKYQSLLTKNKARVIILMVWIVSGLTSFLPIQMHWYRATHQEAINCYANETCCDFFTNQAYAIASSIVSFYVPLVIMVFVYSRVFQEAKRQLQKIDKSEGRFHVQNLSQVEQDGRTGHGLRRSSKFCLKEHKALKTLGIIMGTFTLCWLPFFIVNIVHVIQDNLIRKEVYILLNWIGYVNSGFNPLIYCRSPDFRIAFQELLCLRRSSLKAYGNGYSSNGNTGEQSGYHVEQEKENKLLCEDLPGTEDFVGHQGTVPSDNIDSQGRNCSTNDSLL
Take `CC(CCc1ccccc1)NC(C)C(O)c1ccc(O)cc1` (stereo not drawn): the “activation (receptor internalization)” value was -5.05%.
For `COc1cc(C(O)CNC(C)C)cc(F)c1OC` (stereo not drawn), the “activation (receptor internalization)” value is -4.23%.
Still for that read-out and setting: in the case of `COc1ccc(OC)c2c1CCC1NCCOC21` (stereo not drawn) it was -6.85%; in that of `COc1ccc(OC)c(C(O)C2CCCCN2)c1` (stereo not drawn), -1.51%.
For the compound `CCNCC(O)c1cccc(O)c1` (stereo not drawn), the “activation (receptor internalization)” value was 19.5%.
The same measure, in the same setting: to `CC(NCc1ccc(Cl)c(Cl)c1)C(O)c1ccccc1` (stereo not drawn) belongs 10.7%.
Consider `COc1ccc(OC)c([C@@H](O)[C@H](C)NC(C)(C)C)c1`, for which the compound was called inactive.
As to `COc1ccc(C(O)CNC(C)C)c(F)c1OC` (stereo not drawn), the “activation (receptor internalization)” value is -16.5%.
